Experiments:
Conditions in all cases: concentration: 1 μM, replicates: in singlicate; n = 1
SRPK1 = test system: SRPK1
SRPK2 = test system: SRPK2
SRPK3 = test system: SRPK3
STK16 = test system: STK16
STK33 = test system: STK33
STK35 = test system: STK35
STK36 = test system: STK36
STK39 = test system: STK39
SYK = test system: SYK
SgK110 = test system: SgK110
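Further: KINOMEscan kinase panel screen.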

| SMILES | %Inh (SRPK1) | %Inh (SRPK2) | %Inh (SRPK3) | %Inh (STK16) | %Inh (STK33) | %Inh (STK35) | %Inh (STK36) | %Inh (STK39) | %Inh (SYK) | %Inh (SgK110) |
| --- | --- | --- | --- | --- | --- | --- | --- | --- | --- | --- |
| COc1ccc(-c2cc3c(C)nc(N)nc3n([C@H]3CC[C@H](O)CC3)c2=O)cn1 | 21% | 0% | 0% | 0% | 0% | 0% | 0% | 0% | 0% | 0% |
| CCC(=O)c1c(-c2ccccc2)c2cc(Cl)ccc2c(=O)n1Cc1cc(S(C)(=O)=O)n(CCC(C)(C)O)n1 | 3% | 53% | 11% | 1% | 8% | 15% | 11% | 0% | 25% | 9% |
| O=C(NCCNc1ccnc(Nc2ccc(F)cc2)n1)Nc1ccc2c(c1)OCO2 [GSK1379882] | 17% | 24% | 0% | 23% | 0% | 0% | 0% | 12% | 0% | 0% |
| COC(=O)c1c(-c2ccccc2)c2cc(Br)ccc2c(=O)n1Cc1ccc(S(C)(=O)=O)cc1 | 0% | 0% | 1% | 38% | 2% | 0% | 10% | 2% | 0% | 6% |
| Nc1nc(-c2ccccc2F)c(-c2ccnc3ccccc23)s1 [GW560459] | 25% | 0% | 0% | 7% | 0% | 0% | 0% | 1% | 32% | 0% |
| COc1ccc(CNC(=O)NC2CCN(c3ccnc(Nc4ccc(F)cc4)n3)C2)cc1 (centres unmarked) [GSK1379706] | 0% | 80% | 21% | 19% | 14% | 0% | 27% | 13% | 34% | 0% |
| Cl.NS(=O)(=O)c1cccc(Nc2cc(-c3ccc(F)cc3)n[nH]2)c1 [GW824645] | 0% | 0% | 2% | 18% | 0% | 0% | 0% | 0% | 3% | 0% |
| CCS(=O)c1ccc(-c2coc3ccc(-c4nnc(C)o4)cc23)cc1 (centres unmarked) | 0% | 0% | 5% | 22% | 0% | 0% | 2% | 28% | 13% | 5% |
| CCC(=O)c1c(-c2ccccc2)c2cc(Cl)ccc2c(=O)n1Cc1ccc(C(=O)O)cc1 | 0% | 10% | 0% | 0% | 0% | 0% | 0% | 23% | 0% | 49% |
| COc1cccc(C2=C(N(C)c3ccccc3)C(=O)NC2=O)c1 [SB-334865] | 0% | 7% | 0% | 22% | 0% | 0% | 0% | 7% | 9% | 0% |
| O=C(Nc1ccc2c(c1)OCO2)NC1CCN(c2ccnc(NCc3ccc(F)cc3)n2)CC1 [GSK1379859] | 28% | 0% | 0% | 7% | 0% | 0% | 0% | 0% | 16% | 0% |
| Cc1c(Cn2c(C)nn3c(=O)cc(N4CCO[C@H](C)C4)nc23)cccc1C(F)(F)F [GSK2373690] | 0% | 0% | 0% | 6% | 0% | 2% | 0% | 32% | 25% | 2% |
| COc1cc2ncn(-c3cc(OCCCc4ccccc4)c(C(N)=O)s3)c2cc1OC [GSK205189] | 27% | 0% | 7% | 13% | 0% | 15% | 0% | 0% | 21% | 0% |
| Nc1ncnc2c1ncn2-c1cccc(F)c1 [SKF-97560] | 16% | 0% | 0% | 6% | 6% | 0% | 4% | 0% | 25% | 5% |
| CN1C(=O)C(Nc2cc(Cl)c(O)c(Cl)c2)=C(c2ccc(Cl)cc2)C1=O [SB-404321] | 0% | 0% | 96.2% | 0% | 0% | 0% | 19% | 0% | 0% | 0% |
| CN(C)c1cc(-c2ccc3c(N)n[nH]c3c2)nc(N)n1 [GSK2219329] | 0% | 0% | 0% | 0% | 0% | 0% | 0% | 0% | 17% | 0% |
| CC(C)(C)c1ccc(C(=O)Nc2cn3cc(-c4ccccc4)ccc3n2)cc1 | 0% | 3% | 0% | 0% | 3% | 47% | 8% | 0% | 0% | 0% |
| Cc1nn2c(=O)cc(N3CCOCC3)nc2n1Cc1cccc(Cl)c1Cl [GSK2342769] | 19% | 0% | 0% | 0% | 0% | 0% | 0% | 10% | 8% | 0% |

| SMILES | %Inh (SRPK1) | %Inh (SRPK2) | %Inh (SRPK3) | %Inh (STK16) | %Inh (STK33) | %Inh (STK35) | %Inh (STK36) | %Inh (STK39) | %Inh (SYK) | %Inh (SgK110) |
| --- | --- | --- | --- | --- | --- | --- | --- | --- | --- | --- |
| O=C(Nc1n[nH]c2cc(-c3ccccc3F)ccc12)C1CC1 [SB-733371] | 10% | 0% | 38% | 0% | 0% | 11% | 0% | 2% | 17% | 0% |
| CCn1c(-c2ccoc2)nc2cnccc21 [SB-733887] | 41% | 18% | 0% | 1% | 0% | 0% | 0% | 0% | 26% | 0% |
| Cn1c(=O)c(F)c(Nc2ccc(I)cc2F)c2c(=O)n(OC[C@H](O)CO)cnc21 | 15% | 13% | 7% | 14% | 0% | 0% | 9% | 32% | 20% | 0% |
| CCCNC(=O)Nc1ccc(Oc2ncnc3ccn(C)c23)cc1 | 25% | 0% | 10% | 11% | 0% | 0% | 32% | 0% | 0% | 41% |
| CCc1ccc(-c2ccc3c(c2)-c2nn(C)cc2S(=O)(=O)N3C)cc1 | 0% | 0% | 0% | 0% | 2% | 0% | 0% | 0% | 27% | 12% |
| COC(=O)c1c(-c2ccccc2)c2cc(C)ccc2c(=O)n1Cc1ccccc1 | 0% | 0% | 0% | 19% | 0% | 0% | 1% | 0% | 0% | 12% |
| Nc1ncnc2c1ncn2-c1ccc(Cl)cc1 [AH2635] | 0% | 13% | 0% | 3% | 0% | 0% | 0% | 0% | 31% | 0% |
| COc1cc(OC)cc(-c2cc3cnc(N)nc3nc2NC(=O)NC(C)(C)C)c1 | 47% | 0% | 0% | 0% | 0% | 0% | 0% | 0% | 0% | 0% |
| COC(=O)c1c(-c2ccccc2)c2cc(Br)ccc2c(=O)n1Cc1ccc(NC(=O)CCC(=O)O)cc1 | 0% | 10% | 20% | 15% | 0% | 0% | 8% | 14% | 0% | 0% |
| Cl.c1ccc(Cn2cnc3cc(Nc4ncnc5ccccc45)ccc32)cc1 [GW272142] | 19% | 0% | 0% | 28% | 0% | 0% | 0% | 7% | 11% | 0% |
| Nc1nccc2scc(-c3ccc4c(c3)CCN4C(=O)Cc3ccccc3)c12 [GSK2576924] | 28% | 0% | 0% | 4% | 0% | 0% | 0% | 11% | 16% | 0% |
| COc1cccc(C2=C(Nc3cccc(C(=O)O)c3)C(=O)NC2=O)c1 [SB-390770] | 8% | 24% | 11% | 8% | 2% | 12% | 4% | 0% | 30% | 3% |
| Cc1ccc(-c2ccc3c(ccc4sc5c(c43)NC[C@@H](C)N=C5N(C)C)n2)cn1 | 0% | 6% | 25% | 0% | 0% | 0% | 0% | 0% | 0% | 14% |
| COc1cc(Nc2ccnc3ccc(C(F)(F)F)cc23)cc(OC)c1OC [GW577382] | 0% | 0% | 0% | 0% | 15% | 0% | 0% | 16% | 37% | 0% |
| Nc1ncnc2c1ncn2-c1cccc2ccccc12 [SKF-97184] | 0% | 32% | 12% | 9% | 0% | 0% | 6% | 25% | 0% | 31% |
| Nc1n[nH]c2nnc(-c3ccccc3)c(-c3ccccc3)c12 [GW554060] | 0% | 0% | 9% | 25% | 0% | 0% | 0% | 35% | 0% | 0% |
| COc1ccc(-c2coc3ccc(-c4nnc(SCc5cccc(C#N)c5)o4)cc23)cc1 | 0% | 0% | 0% | 20% | 0% | 26% | 8% | 0% | 14% | 10% |
